From PubChem BioAssay AID372 (MTDP, 2006)
Where “and” joins values, the source holds several entries; their conditions need not be identical. Equal values may be shown once. The whole screen tested about 100,000 compounds, of which about 770 (0.77%) were called active. What follows is part of a selection rich in actives, with near analogues and random picks from the rest. A number with no mark means an inactive call. Rule as the data show it: active = inhibition above about 50%; inactive = the rest.

The compounds below were run against Gag-Pol polyprotein (Human immunodeficiency virus type 1 group M subtype B (isolate HXB2)) (UniProt P04585) (assay: RNase H inhibition, HIV 1 Gag Pol polyprotein, FRET biochemical assay, screening (AID 372)). Settings: HIV-1 RT RNase H, FRET RNA/DNA substrate fluorescence; at 10 µM; hits give high values.

SMILES | inhibition
COC(=O)CCCCCN1C(=O)c2ccccc2C1=O | 6%
Cc1ccc(O)c(/C=N/n2c(-c3ccccc3)n[nH]c2=S)c1 | 13%
CC1=NN(c2ccc(S(N)(=O)=O)cc2)C(=O)/C1=C\c1ccc(-c2ccc([N+](=O)[O-])cc2)o1 | 63% (active)
COc1ccc(C(=O)N2CCN(S(=O)(=O)c3ccccc3)CC2)cc1 | 21%
Cc1oc(C(=O)O)cc1CSc1nc2ccccc2[nH]1 | 5%
Cc1ccc(N(CC(=O)O)S(=O)(=O)c2ccccc2)cc1Cl | 4%
C=CCc1cccc2cc(C(=O)NNC(=O)CC#N)c(=O)oc12 | 54% (active)
O=c1oc(/C=C\c2ccccc2)nc2ccc(Cc3ccc4nc(/C=C\c5ccccc5)oc(=O)c4c3)cc12 | 7%
Cc1cc(NS(=O)(=O)c2ccc(NC(=O)c3cc(Cl)cc(Cl)c3)cc2)no1 | 0%
O=c1c(-c2ccccc2Cl)coc2c(O)c(O)ccc12 | 55% (active)
COc1ccc(Cl)cc1NC(=O)C(=O)NCc1ccncc1 | 59% (active)
CC1=C(C#N)C(=O)NC(=O)/C1=C\c1ccc(-c2cccc(Cl)c2)o1 | 33%
CC(=O)C1C(=O)C=C(c2cccs2)CC1c1ccccc1 (configuration not stated) | 0%
Cc1cc(C)c(S(=O)(=O)N2CCCC2=O)c(C)c1 | 0%
O=C(/C=C/c1ccco1)/C=C/c1ccc(-c2ccc(Br)cc2)o1 | 33%
CCN1CCn2c3c(c4cc(Br)ccc42)CCCC31 (configuration not stated) | 7% and 3%
CN1CCN(S(=O)(=O)c2ccc([N+](=O)[O-])cc2)CC1 | 0%
Cc1ccc(S(=O)(=O)Nc2ccc(S(=O)(=O)N3CCOCC3)cc2)cc1[N+](=O)[O-] | 0%
COc1ccc(/C=N/NC(=O)CN2CCSCC2)c(C)c1C | 7%
COc1ccccc1N1CCN(C(=O)c2ccc(CN(c3cc(Cl)ccc3C)S(=O)(=O)c3ccccc3)cc2)CC1 | 1%
Cc1ccc(NC(=O)CN(c2ccc(Br)cc2)S(=O)(=O)c2ccccc2)cc1Cl | 7%
Cc1ccc(OCCn2c(=S)[nH]c3ccccc32)cc1 | 61% (active)
O=C(NC(=S)Nc1cccc(-c2nc3cc(Cl)ccc3o2)c1)c1ccc(Br)cc1 | 9%
CCOC(=O)C1CCCN(C(=O)N2CCOCC2)C1 (configuration not stated) | 12%
COc1ccc(/C=N/N(C)c2cc(C)nc(-c3ccccc3O)n2)cc1OC | 18%

SMILES | inhibition
Cc1cc(C=O)c(C)n1-c1cccc([N+](=O)[O-])c1 | 6%
COc1ccc(CNC(=O)C(=O)NCc2ccc(Cl)cc2)cc1 | 15%
COc1ccc(/C=C\C(=O)c2c(-c3ccccc3)c3cc(C)ccc3[nH]c2=O)cc1OC | 18%
CCOC(=O)CNC(=O)c1cccc([N+](=O)[O-])c1 | 15%
COc1ccc(C(=O)NC(=S)Nc2ccc(-c3nc4cc(Cl)ccc4o3)cc2)cc1[N+](=O)[O-] | 53% (active)
O=C(/C=C/c1ccc(-c2ccccc2Br)o1)c1ccc(Cl)cc1 | 13%
Cc1ccc(P(=O)(c2ccc(C)cc2)C(C)(C)O)cc1 | 0%
Brc1ccc(CN2CCN(c3ncccn3)CC2)s1 | 1%
COc1ccc2oc(=O)c(-c3csc(Nc4ccc(C(C)=O)cc4)n3)cc2c1 | 1%
COc1ccccc1NC(=O)CCN1C(=O)/C(=C/c2ccc(C)cc2)SC1=S | 11%
Oc1c(Br)cc(/C=N/Nc2nc(N3CCCCC3)nc(N3CCCCC3)n2)c(O)c1Br | 29%
COC(=O)C1=C(C)NC(C)=C(C(=O)OC)C1c1cn(-c2ccccc2)nc1-c1ccco1 | 4%
COc1cc(NC(=O)c2ccccc2F)ccc1NC(=O)c1cc2ccccc2o1 | 24%
CC1CCc2c(sc(N)c2C#N)C1 (configuration not stated) | 57% (active)
Cc1ccc(/C=C2\C(=O)NC(=S)N(c3ccc(Cl)c(Cl)c3)C2=O)o1 | 11%
Cc1ccc(C(=O)NC(=S)Nc2ccc(-c3nc4ccccc4s3)cc2)cc1C | 35%
COc1ccc(NC(=O)/C(C#N)=C\c2cn(CC(=O)O)c3ccccc23)cc1 | 0%
O=C(Nc1ccc2c(c1)C(=O)c1ccccc1C2=O)c1cccc(F)c1 | 49%
COc1ccc2oc(=O)c(-c3csc(/N=C/c4ccccc4O)n3)cc2c1 | 67% (active)
CN1C(=O)S/C(=C/c2ccc(Sc3ccccc3)o2)C1=O | 52% (active)
COc1ccc(N2C(=O)/C(=C/c3cccn3-c3ccc(Br)cc3)C(=O)NC2=S)cc1 | 29%
COc1ccc(-n2nc3ccc(NC(=O)c4ccc(I)cc4)cc3n2)cc1 | 51% (active)
COc1cccc(C(=O)NC(=S)Nc2ccc3oc(-c4ccccc4Cl)nc3c2)c1 | 12%
Cc1ccc(C(=O)O)cc1-n1c(C)ccc1C | 19%
COc1ccc(-n2nnnc2SCC(=O)Nc2c(C)cc(C)cc2C)cc1 | 12%

SMILES | inhibition
O=C(Nc1ccc(S(=O)(=O)N2CCCCC2)cc1)c1ccccc1Cl | 57% (active)
COc1cccc(C=C2C(=O)c3ccccc3C2=O)c1 | 0%
COc1ccc(I)cc1S(=O)(=O)N1CCN(c2ccc(F)cc2)CC1 | 16%
CCOC(=O)c1cc(-c2ccccc2)sc1NC(=O)COc1ccccc1[N+](=O)[O-] | 57% (active)
COC(=O)c1sccc1NS(=O)(=O)c1ccc(Cl)cc1 | 70% (active)
Cc1cc(-c2ccc(C)o2)c(C#N)c(SCC(=O)c2ccccc2)n1 | 1%
O=C(CSc1nc(O)cc(=O)[nH]1)C1CC1 | 11%
O=C1NC(=S)N(c2ccccc2F)C(=O)/C1=C/c1ccc(-c2ccc(Cl)cc2)o1 | 14%
Cc1c(O)ccc2c(=O)c(-c3ccccc3Cl)coc12 | 9%
COc1ccc(/C=C2\SC(=S)N(c3cccc(F)c3)C2=O)cc1O | 7%
Cc1cc(=O)oc2cc(OCC(=O)c3ccc(Cl)cc3)ccc12 | 19%
CC1SC(c2cccc(Cl)c2)NC1=O (configuration not stated) | 0%
COc1ccc(Cl)cc1/C=C1\C(=O)NC(=S)N(c2cccc(Cl)c2Cl)C1=O | 8%
COc1ccc(-c2ccccc2)cc1NCc1ccc(C)s1 | 17%
COc1ccc(OC)c(NC(=O)c2ccc(N(C)S(=O)(=O)c3ccccc3)cc2)c1 | 13%
Cc1ccc(-c2nc3cc(NC(=O)c4sc5ccccc5c4Cl)ccc3o2)cc1 | 20%
COC(=O)C1=C(C)NC(=S)NC1c1cc(Br)ccc1OCc1ccccc1 (configuration not stated) | 11%
COc1cc(-c2nc3ccccn3c2/N=C/c2cccc([N+](=O)[O-])c2)ccc1O | 17%
CCc1ccc(-c2nc(-c3ccccn3)no2)cc1 | 15%
O=C1/C(=C\c2ccc(O)cc2)SC(=S)N1c1ccc(F)cc1 | 37%
COc1ccccc1N=Cc1c(O)n(-c2ccccc2F)c(=O)[nH]c1=O | 8%
COc1ccc(/C(C)=N/NC(=O)c2ccncc2)c(OC)c1OC | 5%
CCOC(=O)c1c(NC(=O)c2cc(OC)c(OC)c(OC)c2)sc(C(=O)Nc2ccc(OC)cc2OC)c1C | 15%
COc1ccc2oc(=O)c(-c3nnc(Nc4cccc(C)c4)s3)cc2c1 | 50% (active)
Cc1cc2nn(-c3ccc(Cl)cc3)nc2cc1NC(=O)c1ccccc1C | 36%

SMILES | inhibition
O=C(Nc1cccc2ccccc12)c1ccccc1[N+](=O)[O-] | 5%
Cc1ccc(C(=O)NC(=S)Nc2cc(Cl)cc(Cl)c2)cc1 | 14%
COc1cc(/C=C/c2nc3ccccc3c(=O)n2-c2cccc([N+](=O)[O-])c2)ccc1O | 61% (active)
CCOc1ccc(C(=O)NCc2ccco2)cc1Br | 5%
Cc1ccc2oc(-c3cc(NC(=O)c4ccc(I)cc4)ccc3O)nc2c1 | 10%
Clc1cccc(OCCN2CCOCC2)c1Cl | 0%
N#Cc1c(/N=C/c2cc(Br)ccc2Br)sc2c1CCCC2 | 15%
O=C1NC(=O)N(c2cccc3ccccc23)C(=O)/C1=C/c1ccc(O)c(O)c1 | 22%
Cc1ccc([N+](=O)[O-])cc1-c1ccc(/C=C2/C(=O)NC(=O)N(C)C2=O)o1 | 27%
COc1ccc(/C=C2/SC(=O)N(CNc3ccc(I)cc3)C2=O)cc1 | 6%
O=C(Nc1ccc(S(=O)(=O)N2CCOCC2)cc1)c1ccccc1Cl | 0%
C=CCN1C(=O)/C(=C\c2ccc(I)o2)C(=O)NC1=S | 27%
O=C(CCN1C(=O)/C(=C/c2ccc(Cl)cc2)SC1=S)Nc1nccs1 | 10%
Cc1ccc(OCCCNC(C)(C)C)c(C)c1 | 10%
COc1ccc(OC)c(/C=C/C(=O)c2c(-c3ccccc3)c3cc(Cl)ccc3[nH]c2=O)c1 | 50% (active)
COc1ccc(OC)c(/C=C2/SC(=S)N(c3ccc(Cl)cc3)C2=O)c1 | 4%
O=C(NC(=S)Nc1cccc(-c2nc3ncccc3o2)c1)c1cccc(Cl)c1 | 23%
Cc1ccc(Cl)cc1NC(=O)C(=O)NN=C1CCN(C)CC1 | 0%
O=C1NC(=O)C(=Cc2cn(-c3ccccc3)nc2-c2ccc(Br)cc2)C(=O)N1 | 59% (active)
CC(C)(C)c1cc(C(=O)Nc2nsc(-c3ccccc3)n2)cc(C(C)(C)C)c1 | 7%
Cc1ccc(C(=O)O)cc1NC(=O)C1CC=CCC1C(=O)O (configuration not stated) | 10%
Cc1cccc(C2C(=O)c3ccccc3C2=O)c1C | 13%
